Data published in the supplement of paper PMC6805474.

tested on: Schistosoma mansoni schistosomula (LE); assay: XTT viability relative to DMSO control; higher = more viable (less active); conditions: 72 h; 10 µM
Method: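 XTT/PMS was then added for a further 24 h (72 h total) and A450 was read. % viability = (sample - heat-killed control)/(DMSO control - heat-killed control) x 100, from duplicate wells in two independent experiments.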

Going from `CC1COC(Cn2cncn2)(c2ccc(Oc3ccc(Cl)cc3)cc2Cl)O1` (centres undefined) to `CCc1nn(C)c(C(=O)NCc2ccc(Oc3ccc(C)cc3)cc2)c1Cl`, the XTT viability rises from 47.3% to 72.8%.

Compared with `Cc1nn(Cc2ccccc2)c(Cl)c1C(=O)NC1CCCCCC1`, `CO[C@@H]1CN(c2ccc(C#CC3(O)CN4CCC3CC4)c(Cc3ccccc3)n2)C[C@H]1O` (some centres undefined) is higher in XTT viability: 87.9% for the first, 90.7% for the second.

Compared with `Cc1nn(C)c(C)c1NS(=O)(=O)c1c(Cl)cc(-c2ccnc(N3CCNCC3)c2)cc1Cl`, `Cc1cccc(C(=O)Nc2ccnc(N(C)C3CCN(CC(C)C)CC3)c2)c1` is higher in XTT viability: 121% for the first, 125% for the second.

Compared with `Nc1c2c(nc3sc4c(c13)CCCC4)CCCC2`, `O=C1O[C@@H](CO)CN1c1cc(F)c(C2=CCN(Cc3ccccc3)CC2)c(F)c1` is higher in XTT viability: 89.4% for the first, 127% for the second.

Compared with `CC(C)(C)C(O)C(Oc1ccc(-c2ccccc2)cc1)n1cncn1` (centres undefined), `CO/C=C(/C(=O)OC)c1ccccc1Oc1cc(Oc2ccccc2C#N)ncn1` is lower in XTT viability: 106% for the first, 79.5% for the second.

Compared with `Cc1cc(C2=NOC(c3cc(Cl)c(F)c(Cl)c3)(C(F)(F)F)C2)ccc1C(=O)NCc1ccc2c(c1)C(C)(C)OB2O` (centres undefined), `CC1(C)OB(O)c2ccc(C3=NOC(c4cc(Cl)c(F)c(Cl)c4)(C(F)(F)F)C3)cc21` (centres undefined) is higher in XTT viability: 23.2% for the first, 33.5% for the second.

First: O=C1O[C@@H](COc2ccon2)CN1c1cc(F)c(C2=CCN(Cc3ccccc3)CC2)c(F)c1
Second: CO/N=C(\C(=O)OC)c1ccccc1CO/N=C(\C)c1cccc(C(F)(F)F)c1
The XTT viability of the first is lower: 72.9% for the first, 109% for the second.
